Assay outcomes as filed in PubChem BioAssay.
RORgamma inh = blocks mouse ROR gamma transcriptional activity; P51450; Drosophila S2 Gal4-RORgamma UAS-luciferase reporter, 20 h; Potency, µM (top dose mostly 53.6 µM), inactives show at the top dose activity change, negative = inhibition, hits mostly inhibitors; 310,000 compounds, 5.4% hits; note: nearly all actives have a fitted effect of over 60% in size
Target sequence (P51450 whole entry, looked up, the tested form may be a part): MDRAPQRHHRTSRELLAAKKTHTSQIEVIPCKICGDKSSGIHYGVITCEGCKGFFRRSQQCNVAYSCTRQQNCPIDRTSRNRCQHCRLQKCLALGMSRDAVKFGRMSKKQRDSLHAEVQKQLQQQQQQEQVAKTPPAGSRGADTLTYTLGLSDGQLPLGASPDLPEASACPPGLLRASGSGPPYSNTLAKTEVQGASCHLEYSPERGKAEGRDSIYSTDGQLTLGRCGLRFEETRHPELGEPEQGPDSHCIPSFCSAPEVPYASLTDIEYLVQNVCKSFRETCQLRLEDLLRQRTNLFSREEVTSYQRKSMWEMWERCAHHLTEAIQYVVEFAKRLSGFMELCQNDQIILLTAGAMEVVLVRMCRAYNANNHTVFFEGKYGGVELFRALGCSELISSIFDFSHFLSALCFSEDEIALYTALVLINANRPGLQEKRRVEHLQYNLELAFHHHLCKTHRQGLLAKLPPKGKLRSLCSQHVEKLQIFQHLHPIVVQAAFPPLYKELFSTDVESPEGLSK
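Using a luciferase readout, inhibitors were identified by reduced reporter activity in Drosophila cells coexpressing a copper-inducible Gal4–ROR gamma fusion and UAS-driven Photinus luciferase, incubated 20 hr after 700 uM copper sulfate.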
ELG1 DNA repair = ELG1-dependent DNA repair inhibition. 330,000 compounds, 2.3% hits. Potency, µM (top dose mostly 46.1 µM), for the others: top-dose activity change, negative = inhibition, usual class: inhibitors. AID 504467. HEK293T ELG1-luciferase reporter, luminescence, 16 h; DNA damage induced by 5-fluorouridine; note: nearly all actives have a fitted effect of over 55% in size
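HEK293T cells expressing luciferase-tagged ELG1 (2,000/well) received 5-Fluorouridine plus compound or DMSO for 16 hr at 37 °C. Luciferase was read by ONE-Glo luminescence after 30 min at room temperature.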
TDP1 cell noCPT = qHTS for Inhibitors of human tyrosyl-DNA phosphodiesterase 1 (TDP1): qHTS in cells in absence of CPT | DT40 Tdp1-/- hTDP1 cells, no CPT, ATP luminescence, 48 h | Potency, µM (doses to about 46.2 µM), without a hit: at the highest dose activity change, negative = growth inhibition, hits mostly inhibitors | 420,000 compounds, 15% hits; note: nearly all actives have a fitted effect of over 55% in size
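Luminescent ATP content (CellTiter-Glo) served as the growth readout. Knockout chicken DT40 cells expressing human TDP1 were exposed to compounds without camptothecin for a minimum 48 hr at 37 °C.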
ALOX12 inh = inhibitors of human 12S-lipoxygenase ALOX12; P18054; purified 12hLO, xylenol orange hydroperoxide absorbance; Potency, µM (titrated, usually from 108 µM), for the others: top-dose activity change, negative = inhibition, actives largely listed as inhibitors; 580,000 compounds, 1.1% hits; AID 1671190
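Hydroperoxide product was detected by ferrous iron/xylenol orange as the 573 to 405 nm absorbance ratio. Arachidonic acid at 40 uM (final) was turned over for 30 min at room temperature by 150 nM human 12hLO, pH 7.0 Hepes buffer, after 15 min compound preincubation.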
TDP1 cell CPT = growth inhibition of DT40 Tdp1-/-;hTDP1 cells with camptothecin (screen for TDP1 inhibitors); AID 686979; Potency, µM (top dose mostly 46.2 µM), for inactives: top-dose activity change, negative = growth inhibition, hits mostly inhibitors; 420,000 compounds, 12% hits; chicken DT40 Tdp1-/-;hTDP1 cells + 20 nM CPT, ATP luminescence, 48 h; note: nearly all actives have a fitted effect of over 55% in size
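Cell growth measured by CellTiter-Glo luminescence after a minimum 48 h, 37 C compound exposure with 20 nM CPT in Tdp1-knockout DT40 cells stably expressing hTDP1, seeded 400/well; qHTS titration format.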
VP16 counter = inhibits Gal4-VP16 luciferase reporter, ROR gamma counter-screen | Drosophila S2 Gal4-VP16 UAS-luciferase, luminescence, 20 h | Potency, µM (highest dose often 53.6 µM), without a hit: at the highest dose activity, negative = inhibition, actives largely listed as inhibitors | 310,000 compounds, 3.5% hits | AID 2546;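 note: Gal4-VP16 expression switched on by copper sulfate through the metallothionein promoter; nearly all actives have a fitted effect of over 50% in size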
An asterisk follows results filed as active; ! = a repeat was not active; [ ] = dose if it differs, or a comment. The list is not random: actives were taken first. Their share in the collection is about 15%. Calls come from the whole dose curve; as a rule, active = well fitted curve in the direction sought with a large enough effect; inconclusive = small, poorly fitted or top-dose-only effect, or another doubt; inactive = no such curve, though single readings can be large; an effect the other way counts as inactive or inconclusive. % is set by controls: 0 for no effect and ±100 for the full control effect; potency is the fitted concentration of half-maximal effect.

Screening CCCc1[nH]nc2c1C(c1ccc(OC)c(Cn3nnc4ccccc43)c1)C(C#N)=C(N)O2 (stereo unspecified) returned RORgamma inh 34.7%, TDP1 cell noCPT inconclusive, TDP1 cell CPT 25.9µM* and VP16 counter 11.2%.
Screening COCCCn1c(N)c(C(=O)Nc2ccccc2)c2nc3ccccc3nc21 returned RORgamma inh -6.8%, ELG1 DNA repair 16.4µM*, TDP1 cell noCPT inconclusive, ALOX12 inh 0.0%, TDP1 cell CPT 29.1µM* and VP16 counter -25.4%.
For O=C(Nc1cc2c(cc1C(=O)c1ccc(Br)cc1)OCCO2)c1ccc(Cl)cc1 the results were TDP1 cell noCPT inconclusive, ALOX12 inh -25.7% and TDP1 cell CPT 23.1µM*.
`Cc1nnc2n1-c1ccc(Cl)cc1C(c1ccccc1)=NC2` gave RORgamma inh 2.51µM*, TDP1 cell noCPT inconclusive, TDP1 cell CPT inconclusive and VP16 counter 25.4%.
For CN1[C@@H]2CC[C@H]1CC(O[C@@H](c1ccccc1)c1ccc(Cl)cc1)C2 (stereo partly specified) the results were RORgamma inh 12.6µM*, TDP1 cell noCPT 4.22µM*, ALOX12 inh 54.4%, TDP1 cell CPT 2.66µM* and VP16 counter 14.1µM*.
CC[C@H]1CN2CC[C@H]1C[C@@H]2CNC(=O)Nc1cccc(C(F)(F)F)c1 was read as ALOX12 inh 21.7%[176 µM].
O=C(N/N=C/c1c(O)n(Cc2ccco2)c(=O)[nH]c1=O)c1ccccc1O was read as RORgamma inh 12.6µM*, ELG1 DNA repair 12.5%, TDP1 cell noCPT -1.0%, ALOX12 inh inconclusive, TDP1 cell CPT 3.6% and VP16 counter 6.8%.
Screening CC(=O)O[C@@H]1CC[C@]2(C)C3CC[C@@]4(C)C(C[C@@H](O)[C@@H]4O)C3[C@@H](OC(C)=O)C[C@H]2C1 (stereo partly specified) returned ELG1 DNA repair -13.3%, TDP1 cell noCPT inconclusive, ALOX12 inh 2.6% and TDP1 cell CPT -25.8%.
COc1ccc(-c2nc(CN3C(=O)CN=C(c4ccccc4)c4ccccc43)c(C)o2)cc1 was read as TDP1 cell noCPT 18.4µM*, ALOX12 inh -15.4% and TDP1 cell CPT inconclusive.
O=C(Nc1ccc(Br)cc1C(=O)c1ccccc1)c1ccccc1 was read as TDP1 cell noCPT inconclusive, ALOX12 inh 0.0% and TDP1 cell CPT inconclusive.
For C=CCn1c(O)c(C=NC2CCN(Cc3ccccc3)CC2)c(=O)[nH]c1=O the results were RORgamma inh 0.1%, ELG1 DNA repair -16.9%, TDP1 cell noCPT -20.5%, ALOX12 inh 0.0%, TDP1 cell CPT -7.4% and VP16 counter 1.7%.
`COC[C@H]1CCCN1C[C@H]1CN2CC[C@H]1C[C@@H]2CNC(=O)c1ccc(C(F)(F)F)cc1` gave ALOX12 inh 96.0%[176 µM].
Cc1ccc2c(c1)Cc1c(C(=O)NN3CCCCC3)nn(-c3ccc(Cl)cc3Cl)c1-2 was read as RORgamma inh inconclusive, ALOX12 inh inconclusive and VP16 counter -5.1%.
C[n+]1ccc(-c2ccncc2)cc1 was read as RORgamma inh -11.3%, ELG1 DNA repair 3.2%, TDP1 cell noCPT 0.4%, ALOX12 inh 12.6µM*, TDP1 cell CPT 1.8% and VP16 counter -2.2%.
COC(=O)C1=C(c2ccc(Cl)c(C(F)(F)F)c2)C[C@@H]2CC[C@H]1N2C(=O)NCC1CC1 was read as ELG1 DNA repair -5.2%, TDP1 cell noCPT 18.4µM*, ALOX12 inh 4.1% and TDP1 cell CPT 14.6µM*.
C[C@H]1CC[C@]2(NC1)O[C@H]1C[C@H]3[C@@H]4CC[C@H]5C[C@@H](O[C@@H]6O[C@H](CO)[C@H](O[C@@H]7O[C@H](CO)[C@@H](O)[C@H](O[C@@H]8OC[C@@H](O)[C@H](O)[C@H]8O)[C@H]7O[C@@H]7O[C@H](CO)[C@@H](O)[C@H](O)[C@H]7O)[C@H](O)[C@H]6O)CC[C@]5(C)[C@H]4CC[C@]3(C)[C@H]1[C@@H]2C was read as TDP1 cell noCPT 1.68µM* and TDP1 cell CPT 1.88µM*.
Screening CC(=O)C(C#N)c1ccccc1 (stereo unspecified) returned ALOX12 inh -8.8%.
O=[N+]([O-])c1ccc(NCCOc2cccc3ccccc23)c2ncccc12 was read as ALOX12 inh -0.3%.
Screening CC(=O)N1c2ccc(S(=O)(=O)NCC3CCC(C(=O)Nc4cc(C)cc(C)c4)CC3)cc2CC1C (stereo unspecified) returned TDP1 cell noCPT 16.4µM*, ALOX12 inh -15.3% and TDP1 cell CPT 20.6µM*.
`C=C[C@H]1CN2CC[C@H]1C[C@@H]2CNS(=O)(=O)c1ccc(OC)cc1` gave ALOX12 inh 19.2%[176 µM].
For CCN(CC)c1ccc(N=Cc2c(O)n(-c3ccc(OC)cc3)c(=O)[nH]c2=O)cc1 the results were RORgamma inh -6.7%, ELG1 DNA repair -2.8%, TDP1 cell noCPT inconclusive, ALOX12 inh -20.6%, TDP1 cell CPT inconclusive and VP16 counter 10.1%.
C[C@H]1C[C@H](C)C(=O)[C@@H]([C@H](O)CC2CC(=O)NC(=O)C2)C1 was read as RORgamma inh inconclusive, TDP1 cell noCPT 0.0841µM*, ALOX12 inh 228.0%, TDP1 cell CPT 0.133µM* and VP16 counter inconclusive.
Screening O=C(NCc1ccccc1)Oc1cccc(Cl)c1 returned RORgamma inh inconclusive, ELG1 DNA repair inconclusive, TDP1 cell noCPT 16.4µM*, ALOX12 inh inconclusive, TDP1 cell CPT inconclusive and VP16 counter 15.3%.
CCCN[C@@H]1CCc2c(OC)cccc2[C@@H]1C was read as RORgamma inh 0.2%, TDP1 cell noCPT -21.8%, ALOX12 inh 4.7%, TDP1 cell CPT 12.9% and VP16 counter -3.9%.
For COc1ccc(OCC(=O)N2CCN(C/C=C/c3ccccc3)CC2)cc1 the results were RORgamma inh -2.2%, ELG1 DNA repair inconclusive, TDP1 cell noCPT inconclusive, ALOX12 inh -6.4%, TDP1 cell CPT inconclusive and VP16 counter -0.9%.
`CCCCCCC(=O)O[C@H]1CC[C@H]2[C@@H]3CC[C@H]4CC(=O)C=C(C)[C@]4(C)[C@H]3CC[C@]12C` gave TDP1 cell noCPT inconclusive and TDP1 cell CPT 3.4%.
`CC(CCc1ccccc1)NC(C)C(O)c1ccc(O)cc1` (stereo unspecified) gave RORgamma inh -0.1%, ELG1 DNA repair -25.6%, TDP1 cell noCPT 23.1µM*!, ALOX12 inh -10.4%, TDP1 cell CPT inconclusive and VP16 counter -1.0%.
